This is a sample that favours compounds with a hit; in the whole collection about 3.3% have one here.
Sm TGR inh: blocks Schistosoma mansoni thioredoxin glutathione reductase. purified TGR, DTNB reduction, TNB absorbance 405 nm. Potency, µM (series often up to 114 µM), without a hit: at the highest dose activity change, negative = inhibition, most hits filed as inhibitors. hit rate 3% among 360,000; also: nearly all actives have a fitted effect of over 60% in size
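First, TGR (20 nM dispensed) and NADPH were mixed with compound. Second, a 15 min room-temperature incubation followed. Third, further NADPH and then DTNB were added to start the reaction. Finally, TNB absorbance was monitored kinetically.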
AmpC inh no detg: AmpC beta-lactamase inhibition without detergent; AID 485341; P00811; hit rate 0.52% among 330,000; Potency, µM (series often up to 57.1 µM), inactives show top-dose activity change, negative = inhibition, usual class: inhibitors; AmpC nitrocefin hydrolysis, absorbance 480 nm, 0.0001% Triton;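 also: plate controls were no compound for no effect and no enzyme for full effect; nearly all actives have a fitted effect of over 20% in size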
Target sequence (P00811 whole entry, looked up): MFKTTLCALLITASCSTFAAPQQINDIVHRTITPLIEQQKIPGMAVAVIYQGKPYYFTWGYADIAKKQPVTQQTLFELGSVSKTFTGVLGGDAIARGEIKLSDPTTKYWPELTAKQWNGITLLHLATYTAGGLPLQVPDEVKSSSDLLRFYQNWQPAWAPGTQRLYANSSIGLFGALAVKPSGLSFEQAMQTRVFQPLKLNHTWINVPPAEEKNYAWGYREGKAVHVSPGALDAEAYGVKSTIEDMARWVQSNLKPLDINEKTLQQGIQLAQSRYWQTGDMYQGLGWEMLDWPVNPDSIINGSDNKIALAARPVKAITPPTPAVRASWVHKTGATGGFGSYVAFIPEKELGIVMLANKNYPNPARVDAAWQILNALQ
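20 mM phosphate pH 7.0 + 0.01% (detergent screen) or 0.0001% Triton X-100; 5.3 nM AmpC reagent; cpd preinc 15 min RT; nitrocefin (800 uM stock) to start; A480 q20 s × 4 min; Activity was normalised to no-enzyme and no-compound control wells.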
AmpC detergent: blocks E. coli AmpC beta-lactamase in detergent assay; P00811; AmpC hydrolysis of nitrocefin, absorbance 480 nm, 0.01% Triton; Potency, µM (top dose mostly 114 µM), inactives show at the top dose activity change, negative = inhibition, most hits filed as inhibitors; hit rate 0.041% among 370,000; AID 485294;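 also: 0% = no-compound wells and -100% = no-enzyme wells; nearly all actives have a fitted effect of over 25% in size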
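20 mM phosphate pH 7.0 + 0.01% (detergent screen) or 0.0001% Triton X-100; 5.3 nM AmpC reagent; cpd preinc 15 min RT; nitrocefin (800 uM stock) to start; A480 q20 s × 4 min; Activity was normalised to no-enzyme and no-compound control wells.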
Starred values were filed as active, the others as inactive; ? = inconclusive; / = not tested or not shown. Calls follow the shape of the dose curve; as a rule, active = well fitted curve in the direction sought with a large enough effect; inconclusive = small, poorly fitted or top-dose-only effect, or another doubt; inactive = no such curve, though single readings can be large; an effect the other way counts as inactive or inconclusive. Unless noted, % is scaled to controls: 0 for no effect and ±100 for the full control effect; potency is read from the fitted curve at half-maximal effect.

SMILES	Sm TGR inh	AmpC inh no detg	AmpC detergent
O=c1[nH]c2cc3c(cc2cc1CN(Cc1ccccc1)Cc1nnnn1Cc1ccco1)OCCO3	8.91µM*	-25.3%	-13.2%
COc1cccc(C2C(C(=O)c3cc4ccccc4o3)=C(O)C(=O)N2c2cc(C)on2)c1OC (configuration not stated)	4.4%	-42.0%	-1.9%
COc1cc(Cl)c(C)cc1NC(=O)Cn1cnc2sc(C)c(S(=O)(=O)N3CCCCC3)c2c1=O	-2.9%	/	2.8%
CCOC(CNC(=O)c1cc(C)nn1-c1ccccc1)OCC	19.5%	-0.9%	-6.6%
COc1cc(C(=O)NCC(c2ccco2)S(=O)(=O)c2cccs2)cc(OC)c1OC (configuration not stated)	8.91µM*	/	3.2%
Cc1cccc(NC(=O)CSc2nc(C)cc(C)c2C(=O)Nc2ccc(Cl)cc2)c1	2.4%	/	11.6%
CC(C)NC(=O)C1CCCN(S(=O)(=O)c2cccs2)C1 (configuration not stated)	2.6%	-5.0%	1.9%
S=C(NCc1ccco1)Nc1ccc(Cl)cn1	3.16µM*	0.0%	-7.1%
COc1cccc(N2C(=O)CSC23C(=O)N(CC(=O)Nc2cccc(Cl)c2)c2ccccc23)c1 (configuration not stated)	-18.6%	/	-0.7%
Cc1cccc(-c2nnc3n(CCc4ccccc4)c(=O)c4ccccc4n23)c1	5.2%	/	17.1%
Cc1noc(C)c1C(=O)NCc1ccco1	-16.8%	-11.7%	-9.7%
CCOc1ccccc1NC(=O)/C=C/C(N)=O	3.98µM*	-15.6%	-3.5%
Cc1ccc(C(c2sc3nc(-c4ccco4)nn3c2O)N2CCC3(CC2)OCCO3)cc1 (configuration not stated)	10.4%	/	0.7%
Cc1cn2c(=O)cc(COc3ccc(NC(=O)COc4ccccc4)cc3)nc2s1	-7.8%	/	-8.6%
COc1ccc(S(=O)(=O)N2CN(Cc3ccco3)c3nc4ccccc4nc32)cc1	11.2µM*	-19.5%	1.6%
COc1cccc(CNC(=O)c2c(C)nn(-c3cccc(C)c3)c2-n2cccc2)c1	5.1%	/	2.8%
Cc1ccccc1C(=O)NCc1ccc2c(c1)CCN2C(=O)c1ccc(F)cc1	-6.6%	/	-1.3%
O=S(=O)(NCc1cn2ccsc2n1)c1cccs1	9.5%	-10.3%	-8.9%
Cn1c(=O)c(=O)n(C)c2cc(N3CCCC3)c(NC(=O)c3ccc(C(C)(C)C)cc3)cc21	?	/	-5.8%
O=C(NCC(c1ccco1)S(=O)(=O)c1cccs1)c1ccc(Cl)cc1 (configuration not stated)	14.1µM*	/	1.2%
Cc1c(C)c2cc(Cl)c(O)c(CN3CCCCC3)c2oc1=O	-11.0%	7.2%	-5.4%
Cc1cc(NC(=O)CCl)no1	8.91µM*	-36.0%	-5.4%
O=C(CSc1n[nH]c(=O)[nH]c1=O)c1cccc([N+](=O)[O-])c1	-22.2%	-27.2%	2.8%
C=CCn1c(SCC(=O)NCc2ccco2)nc2ccccc2c1=O	-18.3%	-14.5%	-3.8%
N#C/C=C/C(=C\Nc1ccc(Cl)cc1)S(=O)(=O)c1ccccc1	?	-25.3%	-4.6%
SMILES	Sm TGR inh	AmpC inh no detg	AmpC detergent
Nc1nc(Sc2ccc(C(F)(F)F)cc2[N+](=O)[O-])n[nH]1	0.8%	-9.8%	-4.9%
C/C=C/COC(=O)c1[nH]c2c(c1C)C(=O)CC(c1ccco1)C2 (configuration not stated)	50.1µM*	-56.7%	-7.1%
NC(Cc1ccc(O)c([N+](=O)[O-])c1)C(=O)O (configuration not stated)	-0.6%	-25.9%	-0.5%
CC1=CC(=O)C=C(C)C1=NOS(=O)(=O)c1ccccc1	3.98µM*	-1.9%	-10.1%
Cc1ccc(NC(=O)C2=C(c3ccccc3)S(=O)(=O)CCS2(=O)=O)cc1	0.316µM*	-19.9%	-8.5%
CSC1=NSC2=NC(=O)/C(=C\c3coc4ccccc4c3=O)C(=N)N12	-22.9%	-26.2%	?
O=C(c1cc(-c2ccc(Cl)cc2)nc2ccccc12)N1CCOCC1	-7.5%	129.2%	-15.4%
CCSc1nc2c(c(-c3ccc(C)o3)c1C#N)CCCC2	-22.8%	-33.5%	-12.1%
O=S(=O)(c1ccc(Br)s1)N1CCN(c2cccc(C(F)(F)F)c2)CC1	3.9%	/	19.1%
CC(CNC(=O)CCc1cn(Cc2ccccc2Cl)c2ccccc12)c1ccccc1 (configuration not stated)	1.0%	/	-6.3%
CCCCN(Cc1cccs1)S(=O)(=O)c1cc(-c2cc(C)no2)ccc1C	-3.2%	/	-7.8%
Cc1cccc(CS(=O)(=O)CC2Nc3ccc(C(=O)NCc4ccccc4Cl)cc3NC2=O)c1 (configuration not stated)	-12.3%	/	2.7%
CCOC(=O)NC1(NCC(C)C)Oc2ccccc2O1	22.4µM*	-24.5%	-10.4%
Cc1sc2ccccc2[n+]1CC(=O)O	6.8%	-23.6%	10.6%
CCN(CC)CCCNC(=O)CCCn1ncn2c(cc3occc32)c1=O	0.3%	/	22.5%
NC(=O)CN1CCN(C(=O)Nc2ccccc2)CC1	5.0%	22.4µM*	-10.9%
CC1=CC(=O)C(C(C)C)=C/C1=N/OS(=O)(=O)c1ccccc1	25.1µM*	-21.9%	-0.6%
O=C(NCCc1ccccc1Cl)c1cc2ccccn2n1	-4.5%	/	2.1%
O=C(c1ccco1)N(Cc1cccc(F)c1)C1CCS(=O)(=O)C1 (configuration not stated)	-11.3%	-3.7%	-12.1%
COc1cc(/C=C/C(=O)OCC(=O)c2ccc(OC(F)F)cc2)ccc1O	/	-23.9%	/
O=C1N/C(=C/c2ccc(N3CCCC3)cc2)C(=O)N1c1ccccc1	-10.0%	-35.9%	-12.0%
CC(C)Sc1ncc(Cl)c(C(=O)Nc2ccc(S(=O)(=O)N3CCCCC3)cc2)n1	3.5%	/	11.8%
CC1CC2(CCCC2)Nc2ccc(F)cc21 (configuration not stated)	39.8µM*	-17.5%	4.3%
CCn1ncc(Br)c1C(=O)NC(C)c1ccccc1 (configuration not stated)	-1.1%	-9.1%	3.3%
Cc1ccc(CN(C)C(=O)C2CCC(=O)N(CCc3ccccc3)C2)o1 (configuration not stated)	12.6µM*	33.9%	?
SMILES	Sm TGR inh	AmpC inh no detg	AmpC detergent
CC(C)OP(=O)(OC(C)C)C1(NS(=O)(=O)c2ccc(Cl)cc2)C=C(Cl)C(=O)C(Cl)=C1	0.794µM*	-37.0%	-0.3%
CCc1nnc(SCc2ccc(OC)cc2)c2cc3sc(C)cc3n12	?	/	16.5%
N#CC(c1ccccc1)C1CCN(Cc2ccccc2)CC1 (configuration not stated)	89.1µM*	-10.4%	-3.3%
Cc1cn2c(=O)c(S(=O)(=O)NCCc3ccccc3)c(C)nc2s1	1.6%	/	18.7%
COc1ccc(CCN(C)C2CC(=O)N(c3ccccc3)C2=O)cc1OC (configuration not stated)	11.2µM*	22.9%	1.8%
Cc1ccc(N2CC(C)Cn3c2nc2c3c(=O)n(CC(=O)O)c(=O)n2C)cc1 (configuration not stated)	-0.9%	/	-3.9%
